SKBR3 24h inh: SK-BR-3 proliferation inhibitors, primary screen, cell-based, human, 24 h | viability, % at 10 µM | SK-BR-3 viability, CellTiter-Glo ATP luminescence; hits give low values | 41,000 compounds, 0.47% hits;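 active = viability at or below the median of all test compounds minus 3 SD, in both replicates if run twice, cut at about 45% in these data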;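 note: 100% = median untreated cell wells and 0% = median positive control drug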
mHtt clearance: clearance of mutant huntingtin inclusions, primary screen, imaging, HeLa Exon1htt(103Q)mCFP, confocal imaging | aggregate imaging; zero = plate's median compound well | inhibition, % at 1.5 µM | 47,000 compounds, 0.42% hits;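 active = inhibition of aggregate fluorescence above about 70%, also judged a hit by eye on the cell image, limit read from the data, passing the limit was not always enough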;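 note: cells exposed to compound for three days before fixation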
Her2 expr inh: inhibitors of Her2 protein expression, primary screen, SKBR-3 cells, AlphaScreen, 66K library; SKBR-3 HER2 protein level, 18-24 h; hits give low values; AID 645, 2007; HER2 level % of control, % at 10 µM; 65,000 compounds, 0.69% hits;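 active = HER2 level under 5% of the carrier-only control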;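 note: 100% = DMSO carrier and 0% = 500 nM PU-H71 HSP90 inhibitor; lower value means stronger loss of Her2 protein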
* hit, by the source's call; x = no result shown. An excerpt weighted towards active compounds, which were near 0.97% of everything screened.

SMILES | SKBR3 24h inh | mHtt clearance | Her2 expr inh
COc1ccccc1C(=O)N1CCN(c2cccc(Cl)c2)CC1 | 40* | x | 41
CC(=O)c1cccc(NC(=O)COc2ccc(S(=O)(=O)N3CCCCC3)cc2)c1 | 100 | 67 | 90
CCOC(=O)C1CCCN(S(=O)(=O)c2cc(OCC(N)=O)c(C)cc2Cl)C1 (configuration not stated) | 87 | 71* | 103
Cc1cc(-n2c(C)cc(C(=O)CSc3nnc4sc5ccccc5n34)c2C)no1 | x | 7 | 112
CCOc1cc(S(=O)(=O)NCc2ccccn2)ccc1Cl | x | -81 | x
CNC(=O)CN(C#N)c1nc(N(C)C)nc(N(C)C)n1 | 90 | 4 | -20*
O=C(CC(SCCO)c1ccc(F)cc1)c1ccco1 (configuration not stated) | 100 | -16 | 20
COc1ccc(C2(C(=O)NCCCN3CCOCC3)CCOCC2)cc1 | 99 | x | 103
Cc1ccc(C(CC(=O)c2ccco2)SCCO)cc1 (configuration not stated) | 101 | x | -1.4*
CCOc1ccc(-c2nnn(CC(=O)c3cc(OC)ccc3OC)n2)cc1 | 91 | x | -14*
CCCn1c(NC(=O)c2ccco2)nc2ccccc21 | x | x | 0.7*
CCOC(=O)c1ccccc1NC(=O)/C(C)=C/C(=O)O | x | 25 | x
CCC(Sc1ncnc2sc(C)c(C)c12)C(=O)OC (configuration not stated) | x | 0 | x
CCN(CCNC(=O)C1CCCN(Cc2nc(-c3ccc(OC)cc3)oc2C)C1)c1ccccc1 (configuration not stated) | x | 10 | 80
O=C(NCc1cccc(C(F)(F)F)c1)C1CCN(c2ncccn2)CC1 | 88 | -22 | 104
O=C(O)c1ccccc1C1=Nc2ccc(O)cc2Oc2cc(O)ccc21 | 99 | 19 | -53*
COC(=O)c1ccccc1NC(=O)/C=C/c1cc(OC)c(OC)c(OC)c1 | x | 2 | x
Cc1ccc(N(CC(=O)NC2CCCC2)C(=O)c2c(C)noc2C)cc1C | x | 4 | x
COC(=O)c1ccccc1NC(=O)CN1CCN(C23CC4CC(CC(C4)C2)C3)CC1 | 41* | x | 109
COc1ccc(OC)c(NC(=O)CN(c2ccc(OC)c(Cl)c2)S(C)(=O)=O)c1 | 36* | x | 95
CCOc1ccccc1-n1c(SCC(=O)Nc2ccc(CC)cc2)nc2n[nH]c(C)c2c1=N | 30* | x | 25
Cc1nn2c(c1-c1ccc(Cl)cc1)N=C(c1ccco1)CC2c1ccccc1 (configuration not stated) | x | 30 | x
CCCc1cc(=O)oc2cc(OCC(=O)N3CCc4ccccc43)ccc12 | x | 11 | x
COc1ccc(O)c(-c2cc(-c3cccs3)[nH]n2)c1 | x | x | 40
Cc1ccc(SCC(=O)NCCSC(C)(C)C)cc1 | x | -3 | x
SMILES | SKBR3 24h inh | mHtt clearance | Her2 expr inh
Cn1c(C(C#N)C(=O)c2ccco2)nc2ccccc21 (configuration not stated) | 129 | x | -12*
CCCCNC(=O)OCCNC(=O)NC | 77 | x | -55*
CSc1nsc(SC)c1C(=O)N1CCN(S(=O)(=O)c2ccc(C)cc2)C1C (configuration not stated) | 44* | 9 | 35
O=C(c1cc2c(=O)oc3ccccc3c2s1)N1CCN(c2ccccn2)CC1 | 112 | x | 188
CCOC(=O)CNC(=O)CSc1ncnc2c1cnn2-c1ccc(Cl)cc1 | 79 | -60 | 88
COCC(C)n1c(C)cc(C(=O)COC(=O)c2ccc(N3CCCC3=O)cc2)c1C (configuration not stated) | x | x | 93
Cc1ccc(S(=O)(=O)N2CCN(C(=O)N3CCOCC3)C2C)cc1 (configuration not stated) | 73 | x | -30*
Cc1ccc(S(=O)(=O)N2CCN(C(=O)N3CCOCC3)C2c2ccc(N(C)C)cc2)cc1 (configuration not stated) | 97 | -139 | 118
N#Cc1c(NC(=O)CSC2=NCCS2)sc2c1CCCC2 | 78 | x | 101
CN(C)CCCN1c2ccccc2Sc2ccc(C(F)(F)F)cc21 | 105 | x | 108
CCOC(=O)N1CCC(NC(=O)CCc2c(C)nc3c(c(C)nn3C(C)(C)C)c2C)CC1 | x | -65 | 129
Cc1ccc(NC(=O)CNc2cccc(C)c2C)c(C)c1 | x | x | -28*
CCn1c(SCC(=O)Nc2ccccc2C(=O)OC)nnc1-c1ccoc1C | 99 | 49 | 94
CS(=O)(=O)c1nc(-c2ccccc2)cc(C(F)(F)F)n1 | 28* | x | -24*
Cc1cc(OCc2ccc(F)cc2)nc(-c2ccccc2O)n1 | 93 | x | 96
COCC(C)n1c(C)cc(C(=O)COC(=O)c2c(NC(C)=O)sc(C)c2C)c1C (configuration not stated) | x | x | -11*
CC1(C)CC2(CC(C)(C)NC(=O)N2)NC(=O)N1 | x | x | 102
COc1ccccc1-n1c(SCC(=O)NC(C)(C)C)nc(O)cc1=O | 105 | x | -39*
CCc1ccc(-c2nc(CN3CCC(C(=O)N4CCN(c5ccccc5)CC4)CC3)c(C)o2)cc1 | x | x | -15*
COc1ccc(C(=O)C(CN2CCCC2)c2ccccc2)cc1 (configuration not stated) | 115 | x | -6.9*
COc1ccc(-c2nc(N)nc(C)c2Oc2ccccc2Br)c(O)c1 | 130 | x | 63
COCCCNC(=O)Cn1nnc(-c2ccc(NC(=O)c3ccccc3F)cc2)n1 | x | -26 | x
COC(=O)C1=C(N)Oc2cc(C)n(CCCn3ccnc3)c(=O)c2C1c1ccc(Cl)cc1 (configuration not stated) | 74 | x | 158
CC(=O)N1CCc2cc(Br)cc(S(=O)(=O)N3CCN(C(=O)c4ccco4)CC3)c21 | 71 | x | 112
CCN1C(=O)c2cccc3c(NC(=O)c4ccc(S(=O)(=O)N5CCOCC5)cc4)ccc1c23 | 75 | 72* | 96
SMILES | SKBR3 24h inh | mHtt clearance | Her2 expr inh
CCn1c(SCC(=O)NC(=O)Nc2ccc3c(c2)OCCO3)nnc1-c1cccs1 | x | 14 | 93
CCCN1c2cccc3cccc(c23)S1(=O)=O | 94 | x | 115
CCOC(=O)N1CCN(S(=O)(=O)c2ccc3c(c2)OCC(=O)N3)CC1 | x | 71* | 92
CC(C)(C)N1C(=O)c2ccc(C(=O)NCc3ccco3)cc2C1=O | 98 | 0 | 98
O=C(CCN1CCN(c2ccccc2F)CC1)Nc1ccccc1F | x | -39 | 117
Cc1ccc(C)n1-c1ccc(-c2nnco2)cc1 | x | 19 | 90
Nc1ccc2ncccc2c1 | 100 | 53 | 128
COC(=O)CN(C#N)c1nc(SC)nc(N(C)C)n1 | x | -35 | 70
Cc1ccc(NC(=O)CCn2nc(C)cc2C)c(C)c1 | 79 | x | 77
CCCCOc1ccccc1NC(=O)CC1SC(=NCC)N(CC)C1=O (configuration not stated) | 103 | x | 102
Cc1cc(Br)cc2c(C(=O)Nc3c(C)n(C)n(-c4ccccc4)c3=O)cc(-c3cccs3)nc12 | x | 18 | x
CCOC(=O)CSc1cccc2cccnc12 | 73 | -2 | 64
O=C(CCN1C(=O)c2cccnc2C1=O)NC1CCCCCC1 | 80 | x | -17*
Cn1c(NCC(O)c2ccccc2)nc2c1c(=O)n(Cc1ccc(Cl)cc1)c(=O)n2C (configuration not stated) | 95 | -32 | -28*
Cc1c(-c2cccs2)[n+](=O)c2c(n1[O-])CCCC2 | 103 | x | -31*
Cc1nn(-c2ccccc2)c2sc(C(=O)OCc3nnc(-c4ccccc4)o3)cc12 | x | 21 | 76
Cc1sc2ncnc(OCC(=O)NCc3cccs3)c2c1C | x | 12 | 111
